Results: PubChem BioAssay (Tox21)
Inconclusive results are not listed. A call without a number means that no potency is given here. Unmarked numbers belong to inactive results. Activity calls are given as the source filed them. Calls come from the whole dose curve; as a rule, active = well fitted curve in the direction sought with a large enough effect in the repeat runs; inconclusive = weak or mixed curves; inactive = no such curve, though single readings can be large; an effect the other way counts as inactive or inconclusive.

What was measured:
[1] = biological target: Cytochrome P450 2D6 (Homo sapiens) (UniProt P10635); assay: Cytochrome P450 Family 2 Subfamily D Member 6 (CYP2D6) small molecule antagonists: luciferase reporter qHTS assay (AID 1671196); note: nearly all actives have a fitted effect of over 50% in size; for activity change, negative = inhibition: series mostly up to about 120 µM
Cytochrome P450 2D6 (Homo sapiens), sequence (P10635 whole entry, looked up): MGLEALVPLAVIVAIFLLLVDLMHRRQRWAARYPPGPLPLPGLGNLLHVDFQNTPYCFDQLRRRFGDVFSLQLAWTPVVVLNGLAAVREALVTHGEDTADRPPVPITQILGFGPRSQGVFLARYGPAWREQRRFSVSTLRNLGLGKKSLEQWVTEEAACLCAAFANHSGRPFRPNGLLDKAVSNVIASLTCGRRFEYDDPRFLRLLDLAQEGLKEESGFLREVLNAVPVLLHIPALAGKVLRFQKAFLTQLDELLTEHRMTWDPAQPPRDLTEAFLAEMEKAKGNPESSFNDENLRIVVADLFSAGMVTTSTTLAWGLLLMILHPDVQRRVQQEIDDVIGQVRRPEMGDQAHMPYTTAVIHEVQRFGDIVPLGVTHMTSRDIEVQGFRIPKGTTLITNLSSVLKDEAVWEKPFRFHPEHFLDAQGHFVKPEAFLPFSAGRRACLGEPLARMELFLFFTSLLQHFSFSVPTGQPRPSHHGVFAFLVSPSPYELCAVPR
In short: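 Each well received CYP2D6 with its proluciferin substrate and chemical, sat 10 min, then got NADPH regeneration solution for 1 h at room temperature. Luminescence in RLU served as the activity measure.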

[2] = biological target: Cytochrome P450 2C19 (Homo sapiens) (UniProt P33261); assay: Cytochrome P450 Family 2 Subfamily C Member 19 (CYP2C19) small molecule antagonists: luciferase reporter qHTS assay (AID 1671197); note: nearly all actives have a fitted effect of over 65% in size; for activity change, negative = inhibition: series mostly up to about 120 µM
Cytochrome P450 2C19 (Homo sapiens), sequence (P33261 whole entry, looked up): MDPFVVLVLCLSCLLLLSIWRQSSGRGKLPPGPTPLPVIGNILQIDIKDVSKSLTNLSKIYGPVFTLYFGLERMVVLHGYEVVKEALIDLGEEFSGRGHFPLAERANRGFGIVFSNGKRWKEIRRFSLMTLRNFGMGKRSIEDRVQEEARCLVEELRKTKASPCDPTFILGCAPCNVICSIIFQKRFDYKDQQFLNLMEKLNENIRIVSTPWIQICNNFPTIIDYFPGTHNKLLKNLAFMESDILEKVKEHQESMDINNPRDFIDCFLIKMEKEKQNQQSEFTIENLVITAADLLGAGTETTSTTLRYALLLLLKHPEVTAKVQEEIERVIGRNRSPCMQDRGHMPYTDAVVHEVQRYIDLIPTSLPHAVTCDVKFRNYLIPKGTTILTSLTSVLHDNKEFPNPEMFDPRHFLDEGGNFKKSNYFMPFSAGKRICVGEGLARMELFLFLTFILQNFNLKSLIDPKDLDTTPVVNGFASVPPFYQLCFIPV
In short: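 Enzyme-substrate mix with proluciferin substrate (P450-Glo CYP2C19 system) preincubated with compounds 10 min at room temperature; NADPH regeneration solution added, 37C for 1 h; detection reagent stops reaction, luminescence read after 20 min. Ketoconazole positive control.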

[3] = biological target: Cytochrome P450 2C9 (Homo sapiens) (UniProt P11712); assay: Cytochrome P450 Family 2 Subfamily C Member 9 (CYP2C9) small molecule antagonists: luciferase reporter qHTS assay (AID 1671198); note: nearly all actives have a fitted effect of over 50% in size; for activity change, negative = inhibition: series mostly up to about 120 µM
Cytochrome P450 2C9 (Homo sapiens), sequence (P11712 whole entry, looked up): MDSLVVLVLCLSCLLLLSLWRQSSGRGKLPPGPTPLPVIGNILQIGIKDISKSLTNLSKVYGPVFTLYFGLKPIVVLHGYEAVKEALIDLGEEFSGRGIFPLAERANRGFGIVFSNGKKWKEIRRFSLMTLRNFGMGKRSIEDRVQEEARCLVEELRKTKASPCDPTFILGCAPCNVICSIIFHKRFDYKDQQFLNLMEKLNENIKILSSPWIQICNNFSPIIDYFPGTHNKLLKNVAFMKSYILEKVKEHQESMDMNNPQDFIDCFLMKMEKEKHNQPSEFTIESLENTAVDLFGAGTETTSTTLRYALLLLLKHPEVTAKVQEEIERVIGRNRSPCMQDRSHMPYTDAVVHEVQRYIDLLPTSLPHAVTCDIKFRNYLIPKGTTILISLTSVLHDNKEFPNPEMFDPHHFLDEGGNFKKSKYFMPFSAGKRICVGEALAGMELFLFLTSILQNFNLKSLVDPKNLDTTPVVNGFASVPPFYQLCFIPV
In short: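 P450-Glo proluciferin substrate with CYP2C9 enzyme; 10 min RT preincubation, then NADPH regeneration 1 h at 37C; luciferin detection reagent 20 min RT, luminescence in relative luminescence units.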

[4] = biological target: Cytochrome P450 1A2 (Homo sapiens) (UniProt P05177); assay: Cytochrome P450 Family 1 Subfamily A Member 2 (CYP1A2) small molecule antagonists: luciferase reporter qHTS assay (AID 1671199); note: nearly all actives have a fitted effect of over 50% in size; for activity change, negative = inhibition: series mostly up to about 120 µM
Cytochrome P450 1A2 (Homo sapiens), sequence (P05177 whole entry, looked up): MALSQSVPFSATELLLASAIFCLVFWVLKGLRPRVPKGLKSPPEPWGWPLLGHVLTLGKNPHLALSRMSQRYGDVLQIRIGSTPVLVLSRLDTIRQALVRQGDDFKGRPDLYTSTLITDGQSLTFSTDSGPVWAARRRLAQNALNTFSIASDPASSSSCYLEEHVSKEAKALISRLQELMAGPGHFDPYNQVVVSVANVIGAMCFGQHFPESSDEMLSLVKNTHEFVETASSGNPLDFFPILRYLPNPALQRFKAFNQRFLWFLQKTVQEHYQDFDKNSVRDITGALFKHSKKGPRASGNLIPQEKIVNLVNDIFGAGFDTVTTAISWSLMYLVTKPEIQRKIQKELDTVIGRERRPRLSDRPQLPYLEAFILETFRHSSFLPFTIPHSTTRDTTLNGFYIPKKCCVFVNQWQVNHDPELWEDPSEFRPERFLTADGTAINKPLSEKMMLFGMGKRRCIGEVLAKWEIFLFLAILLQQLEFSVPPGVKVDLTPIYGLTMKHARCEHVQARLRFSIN
In short: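 Enzymatic CYP1A2 assay, human, luminescent: 10 min compound–enzyme–substrate preincubation, 1 h NADPH-dependent turnover, 20 min detection step, room temperature throughout. Reduced light indicates lower CYP1A2 activity.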

[5] = biological target: Voltage-gated inwardly rectifying potassium channel KCNH2 (Homo sapiens) (UniProt Q12809); assay: Human Ether-a-go-go-Related Gene (hERG) channel small molecule antagonists: fluorescence cell-based qHTS assay (AID 1671200); note: nearly all actives have a fitted effect of over 50% in size;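 for activity change, negative = inhibition: hERG-expressing U2OS cells given a thallium stimulus after FluxOR II dye loading; series mostly up to about 77 µM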
Voltage-gated inwardly rectifying potassium channel KCNH2 (Homo sapiens), sequence (Q12809 whole entry, looked up): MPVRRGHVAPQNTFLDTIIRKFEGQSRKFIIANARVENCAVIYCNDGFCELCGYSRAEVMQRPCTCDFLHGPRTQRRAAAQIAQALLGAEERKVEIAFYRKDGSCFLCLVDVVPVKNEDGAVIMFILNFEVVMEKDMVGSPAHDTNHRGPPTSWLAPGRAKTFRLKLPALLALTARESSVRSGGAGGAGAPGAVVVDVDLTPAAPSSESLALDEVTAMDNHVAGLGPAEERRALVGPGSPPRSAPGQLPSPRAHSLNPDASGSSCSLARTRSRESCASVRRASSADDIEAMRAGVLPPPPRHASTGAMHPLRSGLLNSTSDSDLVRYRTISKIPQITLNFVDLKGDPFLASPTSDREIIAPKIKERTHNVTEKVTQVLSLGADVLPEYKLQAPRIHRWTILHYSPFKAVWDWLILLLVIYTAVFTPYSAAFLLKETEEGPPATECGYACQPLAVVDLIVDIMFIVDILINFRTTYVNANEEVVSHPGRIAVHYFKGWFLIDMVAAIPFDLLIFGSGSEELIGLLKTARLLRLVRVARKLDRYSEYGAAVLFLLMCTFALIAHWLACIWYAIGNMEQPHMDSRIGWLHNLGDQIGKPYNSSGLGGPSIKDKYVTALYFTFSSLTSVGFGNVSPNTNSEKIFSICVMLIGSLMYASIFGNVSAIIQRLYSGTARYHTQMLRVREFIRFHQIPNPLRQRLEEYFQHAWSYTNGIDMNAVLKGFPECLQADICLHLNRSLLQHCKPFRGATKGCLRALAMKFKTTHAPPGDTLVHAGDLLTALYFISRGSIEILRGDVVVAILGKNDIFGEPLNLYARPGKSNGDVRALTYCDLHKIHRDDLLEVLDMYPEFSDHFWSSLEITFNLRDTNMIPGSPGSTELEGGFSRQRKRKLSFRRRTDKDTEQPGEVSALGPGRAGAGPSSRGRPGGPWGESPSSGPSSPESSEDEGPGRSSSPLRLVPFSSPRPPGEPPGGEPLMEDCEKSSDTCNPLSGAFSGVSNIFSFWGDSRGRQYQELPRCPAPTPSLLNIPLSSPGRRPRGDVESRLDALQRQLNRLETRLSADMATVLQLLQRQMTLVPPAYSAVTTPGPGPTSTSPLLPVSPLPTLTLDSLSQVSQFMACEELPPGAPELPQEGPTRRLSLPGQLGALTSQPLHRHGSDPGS
In short: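 U2OS cells expressing the channel were plated at 1000 cells/well, incubated overnight at 37 C, then loaded with FluxOR II thallium-sensitive dye for 1 h at room temperature in the dark, with a further 10 min at room temperature before stimulation.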

[6] = biological target: Cytochrome P450 3A4 (Homo sapiens) (UniProt P08684); assay: Cytochrome P450 Family 3 Subfamily A Member 4 (CYP3A4) small molecule antagonists: luciferase reporter qHTS assay (AID 1671201); note: nearly all actives have a fitted effect of over 50% in size; for activity change, negative = inhibition: series mostly up to about 120 µM
Cytochrome P450 3A4 (Homo sapiens), sequence (P08684 whole entry, looked up): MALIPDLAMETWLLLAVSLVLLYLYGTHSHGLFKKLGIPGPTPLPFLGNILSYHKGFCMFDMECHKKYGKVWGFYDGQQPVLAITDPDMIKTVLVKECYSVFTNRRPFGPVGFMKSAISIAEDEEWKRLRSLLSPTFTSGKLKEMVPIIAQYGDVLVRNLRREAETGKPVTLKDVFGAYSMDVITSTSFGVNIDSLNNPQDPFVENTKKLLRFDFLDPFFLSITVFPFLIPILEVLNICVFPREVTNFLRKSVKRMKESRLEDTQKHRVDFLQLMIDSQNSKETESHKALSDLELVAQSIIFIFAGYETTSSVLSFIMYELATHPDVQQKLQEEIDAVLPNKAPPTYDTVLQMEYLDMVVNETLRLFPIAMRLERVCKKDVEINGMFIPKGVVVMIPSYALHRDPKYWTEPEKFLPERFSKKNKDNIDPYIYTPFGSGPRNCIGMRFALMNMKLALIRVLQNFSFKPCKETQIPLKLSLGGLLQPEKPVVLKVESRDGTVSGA
In short: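 P450-Glo CYP3A4 system with proluciferin substrate; compounds preincubated 10 min RT with enzyme-substrate mix, then NADPH regeneration added for 1 h RT. Detection reagent 20 min, luminescence read as relative luminescence units.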
Potency is the fitted concentration of half-maximal effect.

## O=S(=O)(O)SSS(=O)(=O)O
[1]
  Potency: inactive
[2]
  Potency: 35.6 µM (active)
[3]
  Potency: 71 µM (active)
[4]
  Potency: 44.8 µM (active)
[5]
  Potency: inactive
[6]
  Potency: inactive

## CC(=O)OC[C@H]1O[C@@H](OC(C)=O)[C@H](OC(C)=O)[C@@H]1OC(C)=O
[1]
  Potency: inactive
[2]
  Potency: inactive
[3]
  Potency: inactive
[4]
  Potency: inactive
[5]
  Potency: inactive
[6]
  Potency: inactive

## CCCCCC1Nc2cc(C(F)(F)F)c(S(N)(=O)=O)cc2S(=O)(=O)N1 (configuration not stated)
[1]
  Potency: 13.8 µM (active)
[2]
  Potency: inactive
[3]
  Potency: 1.55 µM (active)
[4]
  Potency: inactive
[5]
  Potency: 23.9 µM (active)

## CCCCOC(=O)C(C)OC(=O)CCC (configuration not stated)
[1]
  Potency: inactive
[2]
  Potency: inactive
[3]
  Potency: inactive
[4]
  Potency: inactive
[5]
  Potency: inactive
[6]
  Potency: inactive

## CCCCC(=O)N(C)C
[1]
  Potency: inactive
[2]
  Potency: inactive
[3]
  Potency: inactive
[4]
  Potency: inactive
[5]
  Potency: inactive
[6]
  Potency: inactive

## CO/N=C(/C(=O)N[C@@H]1C(=O)N2C(C(=O)O)=C(Cn3nnc(C)n3)CS[C@H]12)c1csc(N)n1
[1]
  Potency: inactive
[2]
  Potency: inactive
[3]
  Potency: inactive
[4]
  Potency: inactive
[5]
  Potency: inactive
[6]
  Potency: inactive

## BrC/C=C/CBr
[1]
  activity change, negative = inhibition: -5.12% [at 23.6 µM]
[2]
  activity change, negative = inhibition: -2.14% [at 23.6 µM]
[3]
  activity change, negative = inhibition: -9.58% [at 23.6 µM]
[4]
  activity change, negative = inhibition: -13.1% [at 23.6 µM]
[5]
  activity change, negative = inhibition: 3.44% [at 15.8 µM]
[6]
  activity change, negative = inhibition: 0.976% [at 23.6 µM]

## CCCCOC(=O)C(=O)OCCCC
[1]
  Potency: inactive
[2]
  Potency: inactive
[3]
  Potency: inactive
[4]
  Potency: inactive
[5]
  Potency: inactive
[6]
  Potency: inactive

## O=C1c2ccccc2-c2ccccc21
[1]
  Potency: inactive
[2]
  Potency: 57.9 µM (active)
[3]
  Potency: 65 µM (active)
[4]
  Potency: 0.58 µM (active)
[5]
  Potency: inactive
[6]
  Potency: inactive

## CC(C)COC(=O)CCCCC(=O)OCC(C)C
[1]
  Potency: inactive
[2]
  Potency: inactive
[3]
  Potency: 22.4 µM (active)
[4]
  Potency: 39.9 µM (active)
[5]
  Potency: inactive
[6]
  Potency: inactive

## C[CH2][Ge]([Cl])([CH2]C)[CH2]C
[1]
  Potency: inactive
[2]
  Potency: inactive
[3]
  Potency: inactive
[4]
  Potency: inactive
[5]
  Potency: inactive
[6]
  Potency: inactive

## Cc1cc(C)cc([N+](=O)[O-])c1
[1]
  Potency: inactive
[2]
  Potency: inactive
[3]
  Potency: inactive
[4]
  Potency: inactive
[5]
  Potency: inactive
[6]
  Potency: inactive

## C=C[Si](C)(C)O[Si](C)(C)C=C
[1]
  Potency: inactive
[2]
  Potency: inactive
[3]
  Potency: inactive
[4]
  Potency: inactive
[5]
  Potency: inactive
[6]
  Potency: inactive

## Nc1nc(=O)n([C@@H]2O[C@H](CO)[C@@H](O)[C@@H]2F)cc1I
[1]
  Potency: inactive
[2]
  Potency: inactive
[3]
  Potency: inactive
[4]
  Potency: inactive
[5]
  Potency: inactive
[6]
  Potency: inactive

## CC(=O)c1ccc2c(c1)CCCC2
[1]
  Potency: inactive
[2]
  Potency: 79.6 µM (active)
[3]
  Potency: inactive
[4]
  Potency: 35.6 µM (active)
[5]
  Potency: inactive
[6]
  Potency: inactive

## C[C@H]1O[C@H](O[C@H]2[C@H](O)[C@@H](O)[C@@H](O[C@H]3[C@H](O)[C@@H](O)[C@H](O)O[C@@H]3CO)O[C@@H]2CO)[C@H](O)[C@@H](O)[C@@H]1N[C@H]1C=C(CO)[C@@H](O)[C@H](O)[C@H]1O
[1]
  Potency: inactive
[2]
  Potency: inactive
[3]
  Potency: inactive
[4]
  Potency: inactive
[5]
  Potency: inactive
[6]
  Potency: inactive

## COC(=O)CCC(=O)O
[1]
  Potency: inactive
[2]
  Potency: inactive
[3]
  Potency: inactive
[4]
  Potency: inactive
[5]
  Potency: inactive
[6]
  Potency: inactive

## Nc1cc(S(=O)(=O)O)ccc1S(=O)(=O)O
[1]
  Potency: inactive
[2]
  Potency: inactive
[3]
  Potency: inactive
[4]
  Potency: inactive
[5]
  Potency: inactive
[6]
  Potency: inactive

## Nc1c(NC/C=C\COc2cc(CN3CCCCC3)ccn2)c(=O)c1=O
[1]
  Potency: 12 µM (active)
[2]
  activity change, negative = inhibition: -27.3% [at 23.6 µM]
[3]
  activity change, negative = inhibition: -15.9% [at 23.6 µM]
[4]
  activity change, negative = inhibition: 11.8% [at 23.6 µM]
[5]
  activity change, negative = inhibition: 0.241% [at 15.8 µM]
[6]
  Potency: 6.74 µM (active)

## O=C1NC2NC(=O)NC2N1 (configuration not stated)
[1]
  Potency: inactive
[2]
  Potency: inactive
[3]
  Potency: inactive
[4]
  Potency: 35.6 µM (active)
[5]
  Potency: inactive
[6]
  Potency: inactive

## O=C1OC(=O)c2ccccc21
[1]
  Potency: inactive
[2]
  Potency: inactive
[3]
  Potency: inactive
[4]
  Potency: inactive
[5]
  Potency: inactive
[6]
  Potency: inactive

## CC(C)C(=O)Nc1cccc(C(F)(F)F)c1
[1]
  Potency: inactive
[2]
  Potency: inactive
[3]
  Potency: inactive
[4]
  Potency: 7.76 µM (active)
[5]
  Potency: inactive
[6]
  Potency: inactive

## CCCCCCCC[Si](OCC)(OCC)OCC
[1]
  Potency: inactive
[2]
  Potency: inactive
[3]
  Potency: inactive
[4]
  Potency: inactive
[5]
  Potency: inactive
[6]
  Potency: inactive

## CCCCCCCCCCCCC1CO1 (configuration not stated)
[1]
  Potency: inactive
[2]
  Potency: inactive
[3]
  Potency: inactive
[4]
  Potency: inactive
[6]
  Potency: inactive

## CCC(CO)CO
[1]
  Potency: inactive
[2]
  Potency: inactive
[3]
  Potency: inactive
[5]
  Potency: inactive
[6]
  Potency: inactive

## CCCCCCCCCCC
[1]
  Potency: inactive
[2]
  Potency: inactive
[3]
  Potency: 79.6 µM (active)
[5]
  Potency: inactive
[6]
  Potency: inactive

## C=C(C)[C@@H]1CC[C@@H](C)C[C@@H]1O
[1]
  Potency: inactive
[2]
  Potency: inactive
[3]
  Potency: inactive
[5]
  Potency: inactive
[6]
  Potency: inactive

## NC(=O)NNC(N)=O
[1]
  Potency: inactive
[2]
  Potency: inactive
[3]
  Potency: 79.6 µM (active)
[5]
  Potency: inactive
[6]
  Potency: inactive

## Cc1nc(C)nc(N2C[C@@H](C)N(c3ccnc([C@@H](C)O)n3)[C@@H](C)C2)n1
[1]
  Potency: inactive
[2]
  Potency: inactive
[3]
  Potency: inactive
[4]
  Potency: inactive
[6]
  Potency: inactive

## CO[Si](CCCCl)(OC)OC
[1]
  Potency: 31.2 µM (active)
[2]
  Potency: 39.3 µM (active)
[3]
  Potency: 39.3 µM (active)
[4]
  Potency: inactive
[6]
  Potency: 3.51 µM (active)

## CCCOCCOCCOCCO
[1]
  Potency: inactive
[2]
  Potency: inactive
[3]
  Potency: inactive
[5]
  Potency: inactive
[6]
  Potency: inactive

## O=C(O)c1ccc(OCCN2CCCCC2)cc1
[1]
  Potency: inactive
[2]
  Potency: inactive
[3]
  Potency: inactive
[5]
  Potency: inactive
[6]
  Potency: inactive
